What follows are binders tested against SpBzz1-D2 (assay: SPOT peptide array binding signal intensity (averaged, normalized) (arbitrary units (background-subtracted, floor 0; scale differs between SH3 domains)); higher = stronger binding of the SH3 domain to the peptide).
Outline: (§1)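 Binding signal refers to normalized, background-subtracted spot intensity averaged over replicates, expressed in arbitrary units that differ between domains. GST-fused SH3 domains from four yeast species were incubated at 10 μg/ml overnight at 4°C on cellulose membranes of synthetic 15-mer peptides with cysteines replaced by serines. Bound protein was detected with anti-GST antibody, an HRP anti-mouse secondary and luminol, and quantified with Genespotter.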
With RRASLFPRDPKRLRP the “SPOT peptide array binding signal intensity” value was ≤ 0.

These binders were tested against SpCyk3 in the same assay as above.
Outline: as §1
In the case of RRASLFPRDPKRLRP, the “SPOT peptide array binding signal intensity” value is reported as 1.

Each binder was assayed against SpHof1 in the same assay as above.
Outline: as §1
RRASLFPRDPKRLRP was tested, and the “SPOT peptide array binding signal intensity” value was 184.

The binders below were run against SpHof1-2 in the same assay as above.
Outline: as §1
RRASLFPRDPKRLRP was tested, and the “SPOT peptide array binding signal intensity” value was 44.5.

Each binder was assayed against SpHof1-3 in the same assay as above.
Outline: as §1
For RRASLFPRDPKRLRP, the “SPOT peptide array binding signal intensity” value was 352.

The binders below were run against SpHse1 in the same assay as above.
Outline: as §1
In the case of RRASLFPRDPKRLRP, the “SPOT peptide array binding signal intensity” value is reported as 420.

The binders below were run against SpLsb1 in the same assay as above.
Outline: as §1
For RRASLFPRDPKRLRP, the “SPOT peptide array binding signal intensity” value was 4.25.

What follows are binders tested against SpLsb4 in the same assay as above.
Outline: as §1
With RRASLFPRDPKRLRP the “SPOT peptide array binding signal intensity” value was 98.

These binders were tested against SpMyo1 in the same assay as above.
Outline: as §1
For RRASLFPRDPKRLRP, the “SPOT peptide array binding signal intensity” value was 2.

Each binder was assayed against SpNbp2 in the same assay as above.
Outline: as §1
RRASLFPRDPKRLRP was tested, and the “SPOT peptide array binding signal intensity” value was 348.

What follows are binders tested against SpPex13 in the same assay as above.
Outline: as §1
RRASLFPRDPKRLRP was tested, and the “SPOT peptide array binding signal intensity” value was 17.

The binders below were run against SpRvs167 in the same assay as above.
Outline: as §1
With RRASLFPRDPKRLRP the “SPOT peptide array binding signal intensity” value was 11.3.

These binders were tested against SpSla1-D1-D2 in the same assay as above.
Outline: as §1
For RRASLFPRDPKRLRP, the “SPOT peptide array binding signal intensity” value was ≤ 0.

What follows are binders tested against SpSla1-D3 in the same assay as above.
Outline: as §1
RRASLFPRDPKRLRP was tested, and the “SPOT peptide array binding signal intensity” value was 19.
